Assay results as given in ChEMBL document CHEMBL1961873, “Compounds: GSK PKIS; Assays: Nanosyn kinase panel” (2012).

Legend:
[1] = target: High affinity nerve growth factor receptor (Homo sapiens) (UniProt P04629); details: at 1 µM;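 also: each value is the mean percent inhibition of TRKA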
[2] = target: BDNF/NT-3 growth factors receptor (Homo sapiens) (UniProt Q16620); details: at 0.1 µM
[3] = target: BDNF/NT-3 growth factors receptor (Homo sapiens) (UniProt Q16620); details: at 1 µM
[4] = target: NT-3 growth factor receptor (Homo sapiens) (UniProt Q16288); details: at 0.1 µM
[5] = target: NT-3 growth factor receptor (Homo sapiens) (UniProt Q16288); details: at 1 µM
[6] = target: T1, Tyrosine-protein kinase TXK (Homo sapiens) (UniProt P42681); details: at 0.1 µM
T1 sequence (whole entry): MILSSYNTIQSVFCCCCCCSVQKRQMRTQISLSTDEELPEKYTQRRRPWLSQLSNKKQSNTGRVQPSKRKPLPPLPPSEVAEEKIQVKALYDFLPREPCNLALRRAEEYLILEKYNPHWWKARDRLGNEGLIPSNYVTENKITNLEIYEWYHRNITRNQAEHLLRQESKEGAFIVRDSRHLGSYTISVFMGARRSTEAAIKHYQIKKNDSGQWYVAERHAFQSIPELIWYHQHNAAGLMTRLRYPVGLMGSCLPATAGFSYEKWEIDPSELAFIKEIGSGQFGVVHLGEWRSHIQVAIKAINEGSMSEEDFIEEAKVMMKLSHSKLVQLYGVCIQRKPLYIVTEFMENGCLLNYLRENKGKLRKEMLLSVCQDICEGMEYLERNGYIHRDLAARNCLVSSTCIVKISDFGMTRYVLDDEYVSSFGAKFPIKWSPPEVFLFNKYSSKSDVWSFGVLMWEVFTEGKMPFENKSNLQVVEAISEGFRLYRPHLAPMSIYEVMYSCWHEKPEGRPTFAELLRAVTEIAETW

[7] = target: T1, Tyrosine-protein kinase TXK (Homo sapiens); details: at 1 µM
[8] = target: Non-receptor tyrosine-protein kinase TYK2 (Homo sapiens) (UniProt P29597); details: at 0.1 µM;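 also: each value is a mean of the inhibition readings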
Sequence of Non-receptor tyrosine-protein kinase TYK2 (Homo sapiens) (P29597 whole entry): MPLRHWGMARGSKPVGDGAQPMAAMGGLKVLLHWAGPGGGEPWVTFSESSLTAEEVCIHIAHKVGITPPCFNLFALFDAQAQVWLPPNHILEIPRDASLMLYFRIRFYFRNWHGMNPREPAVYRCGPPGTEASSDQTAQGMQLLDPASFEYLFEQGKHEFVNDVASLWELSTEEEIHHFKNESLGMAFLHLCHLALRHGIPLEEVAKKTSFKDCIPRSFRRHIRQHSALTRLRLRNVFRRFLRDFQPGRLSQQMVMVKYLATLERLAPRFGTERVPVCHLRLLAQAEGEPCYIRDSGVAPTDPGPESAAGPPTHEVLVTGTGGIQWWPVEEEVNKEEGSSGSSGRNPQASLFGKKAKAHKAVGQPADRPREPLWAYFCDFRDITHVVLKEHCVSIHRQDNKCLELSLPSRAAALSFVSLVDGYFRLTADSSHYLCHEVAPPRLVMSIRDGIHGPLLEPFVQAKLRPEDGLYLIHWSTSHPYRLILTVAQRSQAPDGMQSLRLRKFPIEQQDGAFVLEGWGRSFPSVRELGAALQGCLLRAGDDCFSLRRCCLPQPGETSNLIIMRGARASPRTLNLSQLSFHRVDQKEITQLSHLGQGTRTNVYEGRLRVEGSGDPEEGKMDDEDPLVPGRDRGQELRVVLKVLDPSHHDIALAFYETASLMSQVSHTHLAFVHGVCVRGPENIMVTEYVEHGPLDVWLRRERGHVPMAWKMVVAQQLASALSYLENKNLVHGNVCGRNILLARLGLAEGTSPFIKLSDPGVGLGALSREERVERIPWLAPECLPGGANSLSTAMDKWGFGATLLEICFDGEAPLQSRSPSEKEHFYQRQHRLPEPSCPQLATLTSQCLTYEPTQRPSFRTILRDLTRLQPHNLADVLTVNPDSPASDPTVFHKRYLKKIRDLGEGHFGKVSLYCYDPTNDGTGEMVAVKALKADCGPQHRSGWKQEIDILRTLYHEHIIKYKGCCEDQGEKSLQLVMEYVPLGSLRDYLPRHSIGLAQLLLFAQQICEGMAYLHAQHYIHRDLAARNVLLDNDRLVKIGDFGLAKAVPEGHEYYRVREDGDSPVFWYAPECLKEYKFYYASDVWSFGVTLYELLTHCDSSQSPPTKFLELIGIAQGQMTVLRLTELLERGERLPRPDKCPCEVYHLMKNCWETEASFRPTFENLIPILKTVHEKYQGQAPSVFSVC

[9] = target: T2, Dual specificity protein kinase TTK (Homo sapiens) (UniProt P33981); details: at 1 µM;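 also: reported figures are mean TTK inhibition at 1 µM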
T2 sequence (whole entry): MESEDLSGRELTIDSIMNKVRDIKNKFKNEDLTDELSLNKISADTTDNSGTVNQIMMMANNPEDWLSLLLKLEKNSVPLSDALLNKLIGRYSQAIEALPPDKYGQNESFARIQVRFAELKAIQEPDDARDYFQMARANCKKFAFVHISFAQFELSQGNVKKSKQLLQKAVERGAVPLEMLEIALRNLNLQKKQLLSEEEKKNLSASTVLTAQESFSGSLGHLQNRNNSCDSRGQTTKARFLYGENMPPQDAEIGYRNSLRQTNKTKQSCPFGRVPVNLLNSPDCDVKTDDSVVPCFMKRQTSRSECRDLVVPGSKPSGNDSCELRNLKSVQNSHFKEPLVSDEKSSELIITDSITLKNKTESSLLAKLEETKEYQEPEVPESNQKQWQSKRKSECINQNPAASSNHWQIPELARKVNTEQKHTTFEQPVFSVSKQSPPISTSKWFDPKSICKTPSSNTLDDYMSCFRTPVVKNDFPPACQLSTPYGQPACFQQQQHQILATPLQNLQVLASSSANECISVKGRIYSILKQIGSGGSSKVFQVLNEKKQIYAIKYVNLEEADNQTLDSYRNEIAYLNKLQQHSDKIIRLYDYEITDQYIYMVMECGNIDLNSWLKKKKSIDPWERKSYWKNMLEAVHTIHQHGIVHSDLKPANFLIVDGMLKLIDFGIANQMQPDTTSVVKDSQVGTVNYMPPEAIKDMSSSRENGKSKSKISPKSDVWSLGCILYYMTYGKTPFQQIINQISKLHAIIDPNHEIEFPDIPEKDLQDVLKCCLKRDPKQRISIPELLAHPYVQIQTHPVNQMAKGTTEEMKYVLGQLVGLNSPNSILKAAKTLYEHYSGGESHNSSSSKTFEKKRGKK

[10] = target: T3, Aurora kinase A (Homo sapiens) (UniProt O14965); details: at 0.1 µM
T3 sequence (whole entry): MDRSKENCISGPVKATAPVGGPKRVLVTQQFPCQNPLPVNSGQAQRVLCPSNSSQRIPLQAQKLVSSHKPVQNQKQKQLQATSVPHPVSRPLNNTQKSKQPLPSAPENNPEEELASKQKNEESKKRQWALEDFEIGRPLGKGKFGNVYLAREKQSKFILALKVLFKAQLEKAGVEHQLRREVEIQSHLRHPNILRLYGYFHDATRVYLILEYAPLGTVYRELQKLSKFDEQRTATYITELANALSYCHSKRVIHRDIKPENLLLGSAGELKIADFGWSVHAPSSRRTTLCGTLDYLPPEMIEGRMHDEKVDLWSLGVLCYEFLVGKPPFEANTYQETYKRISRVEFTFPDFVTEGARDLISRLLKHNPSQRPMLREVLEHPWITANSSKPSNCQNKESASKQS

[11] = target: T3, Aurora kinase A (Homo sapiens); details: at 1 µM
[12] = target: Aurora kinase B (Homo sapiens) (UniProt Q96GD4); details: at 0.1 µM
Sequence of Aurora kinase B (Homo sapiens) (Q96GD4 whole entry): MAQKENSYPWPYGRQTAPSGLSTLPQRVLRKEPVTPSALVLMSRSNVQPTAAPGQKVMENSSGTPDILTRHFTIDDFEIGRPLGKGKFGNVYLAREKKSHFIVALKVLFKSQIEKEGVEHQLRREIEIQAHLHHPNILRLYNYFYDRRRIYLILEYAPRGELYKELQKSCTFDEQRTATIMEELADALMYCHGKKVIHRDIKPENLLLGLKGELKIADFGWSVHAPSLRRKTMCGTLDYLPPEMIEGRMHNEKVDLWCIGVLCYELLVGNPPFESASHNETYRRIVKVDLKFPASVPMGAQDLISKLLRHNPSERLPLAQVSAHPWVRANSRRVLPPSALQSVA

[13] = target: Aurora kinase B (Homo sapiens) (UniProt Q96GD4); details: at 1 µM
[14] = target: T4, Aurora kinase C (Homo sapiens) (UniProt Q9UQB9); details: at 0.1 µM
T4 sequence (whole entry): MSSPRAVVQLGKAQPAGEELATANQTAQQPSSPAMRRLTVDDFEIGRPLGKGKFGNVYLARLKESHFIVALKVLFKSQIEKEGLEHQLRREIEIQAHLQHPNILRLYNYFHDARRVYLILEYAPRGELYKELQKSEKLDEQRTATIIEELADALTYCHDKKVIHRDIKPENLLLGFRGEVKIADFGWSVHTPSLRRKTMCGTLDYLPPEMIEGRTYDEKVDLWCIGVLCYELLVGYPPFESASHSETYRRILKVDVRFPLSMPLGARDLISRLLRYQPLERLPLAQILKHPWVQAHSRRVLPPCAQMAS

[15] = target: T4, Aurora kinase C (Homo sapiens); details: at 1 µM
[16] = target: Serine/threonine-protein kinase 10 (Homo sapiens) (UniProt O94804); details: at 0.1 µM
[17] = target: Serine/threonine-protein kinase 10 (Homo sapiens) (UniProt O94804); details: at 1 µM
[18] = target: T5, Mitogen-activated protein kinase kinase kinase kinase 2 (Homo sapiens) (UniProt Q12851); details: at 0.1 µM
T5 sequence (whole entry): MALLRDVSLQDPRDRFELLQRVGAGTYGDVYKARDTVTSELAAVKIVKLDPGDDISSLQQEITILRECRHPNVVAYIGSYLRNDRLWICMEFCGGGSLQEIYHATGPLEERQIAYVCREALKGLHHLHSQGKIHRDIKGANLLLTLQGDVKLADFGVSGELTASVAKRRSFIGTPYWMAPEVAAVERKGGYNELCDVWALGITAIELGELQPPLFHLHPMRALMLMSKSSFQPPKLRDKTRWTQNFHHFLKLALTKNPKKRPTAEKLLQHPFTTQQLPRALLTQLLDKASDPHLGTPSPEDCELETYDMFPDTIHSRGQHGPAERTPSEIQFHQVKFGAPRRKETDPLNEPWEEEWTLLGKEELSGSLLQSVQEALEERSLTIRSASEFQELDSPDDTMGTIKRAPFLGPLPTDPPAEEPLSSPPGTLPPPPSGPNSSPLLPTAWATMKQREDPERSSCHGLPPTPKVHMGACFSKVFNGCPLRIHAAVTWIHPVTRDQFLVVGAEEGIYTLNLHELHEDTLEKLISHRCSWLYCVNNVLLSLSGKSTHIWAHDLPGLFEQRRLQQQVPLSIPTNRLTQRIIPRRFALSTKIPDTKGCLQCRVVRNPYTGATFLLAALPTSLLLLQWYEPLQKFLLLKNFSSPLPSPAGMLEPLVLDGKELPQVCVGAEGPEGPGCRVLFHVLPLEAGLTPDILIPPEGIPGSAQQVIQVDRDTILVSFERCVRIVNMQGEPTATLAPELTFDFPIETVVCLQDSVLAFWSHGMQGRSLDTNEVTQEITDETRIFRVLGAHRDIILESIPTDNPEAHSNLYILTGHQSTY

[19] = target: T5, Mitogen-activated protein kinase kinase kinase kinase 2 (Homo sapiens); details: at 1 µM
[20] = target: Mitogen-activated protein kinase kinase kinase kinase 4 (Homo sapiens) (UniProt O95819); details: at 0.1 µM
Sequence of Mitogen-activated protein kinase kinase kinase kinase 4 (Homo sapiens) (O95819 2-1239 limits assumed): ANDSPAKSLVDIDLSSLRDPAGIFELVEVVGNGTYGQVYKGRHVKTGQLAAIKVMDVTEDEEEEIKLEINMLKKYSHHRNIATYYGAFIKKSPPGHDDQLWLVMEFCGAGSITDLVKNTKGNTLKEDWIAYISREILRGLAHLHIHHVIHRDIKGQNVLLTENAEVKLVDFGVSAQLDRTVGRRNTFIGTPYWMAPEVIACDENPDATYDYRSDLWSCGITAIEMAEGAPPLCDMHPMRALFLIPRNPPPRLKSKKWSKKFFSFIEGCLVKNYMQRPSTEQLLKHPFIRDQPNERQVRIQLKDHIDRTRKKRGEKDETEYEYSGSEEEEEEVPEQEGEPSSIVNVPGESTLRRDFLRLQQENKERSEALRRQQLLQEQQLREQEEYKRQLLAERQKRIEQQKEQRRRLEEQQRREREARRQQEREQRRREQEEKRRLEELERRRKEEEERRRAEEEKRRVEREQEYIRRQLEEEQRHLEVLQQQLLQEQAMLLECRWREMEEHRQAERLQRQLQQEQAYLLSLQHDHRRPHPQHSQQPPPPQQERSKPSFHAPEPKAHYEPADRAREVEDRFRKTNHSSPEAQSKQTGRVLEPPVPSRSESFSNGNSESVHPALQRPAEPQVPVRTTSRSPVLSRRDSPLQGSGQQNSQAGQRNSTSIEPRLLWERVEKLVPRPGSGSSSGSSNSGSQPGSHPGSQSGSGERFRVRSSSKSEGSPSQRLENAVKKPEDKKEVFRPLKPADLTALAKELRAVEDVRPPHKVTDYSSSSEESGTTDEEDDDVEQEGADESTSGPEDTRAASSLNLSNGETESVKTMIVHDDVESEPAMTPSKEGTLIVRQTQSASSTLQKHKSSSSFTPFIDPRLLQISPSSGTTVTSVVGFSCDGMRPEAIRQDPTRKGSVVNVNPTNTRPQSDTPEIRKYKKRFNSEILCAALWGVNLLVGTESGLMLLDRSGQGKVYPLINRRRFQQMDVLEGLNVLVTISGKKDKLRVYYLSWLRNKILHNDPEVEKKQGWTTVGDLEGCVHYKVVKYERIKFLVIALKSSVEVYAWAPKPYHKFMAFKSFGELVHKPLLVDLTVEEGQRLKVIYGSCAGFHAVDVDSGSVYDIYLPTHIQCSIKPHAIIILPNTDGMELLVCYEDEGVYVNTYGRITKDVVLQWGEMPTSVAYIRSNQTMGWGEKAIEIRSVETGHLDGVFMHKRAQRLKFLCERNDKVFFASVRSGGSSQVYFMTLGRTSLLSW

Sequence of BDNF/NT-3 growth factors receptor (Homo sapiens) (Q16620 32-822 limits assumed): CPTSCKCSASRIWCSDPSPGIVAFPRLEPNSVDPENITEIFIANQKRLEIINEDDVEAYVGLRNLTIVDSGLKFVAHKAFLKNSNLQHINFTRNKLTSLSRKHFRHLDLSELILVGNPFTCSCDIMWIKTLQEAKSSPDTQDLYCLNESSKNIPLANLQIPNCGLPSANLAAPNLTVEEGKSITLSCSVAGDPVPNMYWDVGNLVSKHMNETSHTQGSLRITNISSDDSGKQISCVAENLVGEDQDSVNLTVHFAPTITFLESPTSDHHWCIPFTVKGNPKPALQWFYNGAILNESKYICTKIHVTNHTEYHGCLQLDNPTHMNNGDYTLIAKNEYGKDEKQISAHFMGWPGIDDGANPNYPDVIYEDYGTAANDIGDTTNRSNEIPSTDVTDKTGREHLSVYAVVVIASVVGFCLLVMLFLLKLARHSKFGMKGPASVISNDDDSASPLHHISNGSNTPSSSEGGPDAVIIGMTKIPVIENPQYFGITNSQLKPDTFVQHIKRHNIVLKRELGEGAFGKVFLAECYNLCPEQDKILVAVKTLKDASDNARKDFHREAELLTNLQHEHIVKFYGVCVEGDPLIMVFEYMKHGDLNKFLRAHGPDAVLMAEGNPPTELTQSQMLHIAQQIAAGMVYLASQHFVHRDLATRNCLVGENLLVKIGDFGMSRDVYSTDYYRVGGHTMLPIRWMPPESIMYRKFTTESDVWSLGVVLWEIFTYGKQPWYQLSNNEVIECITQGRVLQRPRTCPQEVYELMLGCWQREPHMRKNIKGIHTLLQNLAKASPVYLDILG
Sequence of High affinity nerve growth factor receptor (Homo sapiens) (P04629 33-796 limits assumed): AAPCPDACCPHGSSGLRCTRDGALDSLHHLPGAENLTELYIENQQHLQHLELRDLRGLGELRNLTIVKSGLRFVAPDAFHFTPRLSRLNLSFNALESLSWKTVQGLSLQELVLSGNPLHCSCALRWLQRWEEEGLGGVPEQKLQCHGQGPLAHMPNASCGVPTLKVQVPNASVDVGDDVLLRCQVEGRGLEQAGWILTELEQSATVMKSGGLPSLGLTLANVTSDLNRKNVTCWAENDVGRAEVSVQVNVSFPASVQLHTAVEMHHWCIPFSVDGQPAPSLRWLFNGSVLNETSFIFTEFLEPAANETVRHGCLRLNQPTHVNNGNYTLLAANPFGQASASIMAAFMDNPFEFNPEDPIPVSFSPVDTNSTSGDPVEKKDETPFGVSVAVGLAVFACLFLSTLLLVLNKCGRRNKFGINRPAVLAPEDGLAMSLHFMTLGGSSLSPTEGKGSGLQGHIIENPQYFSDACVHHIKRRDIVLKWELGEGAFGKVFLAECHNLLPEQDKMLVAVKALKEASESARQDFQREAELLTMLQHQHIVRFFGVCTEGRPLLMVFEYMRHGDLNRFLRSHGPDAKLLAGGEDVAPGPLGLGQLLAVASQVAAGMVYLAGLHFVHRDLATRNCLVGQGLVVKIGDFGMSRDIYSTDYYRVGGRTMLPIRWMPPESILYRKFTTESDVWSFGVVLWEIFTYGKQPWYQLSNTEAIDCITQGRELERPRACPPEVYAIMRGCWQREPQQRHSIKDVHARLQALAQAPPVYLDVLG

| Structure (SMILES) | inhibition [1] | inhibition [2] | inhibition [3] | inhibition [4] | inhibition [5] | inhibition [6] | inhibition [7] | inhibition [8] | inhibition [9] | inhibition [10] | inhibition [11] | inhibition [12] | inhibition [13] | inhibition [14] | inhibition [15] | inhibition [16] | inhibition [17] | inhibition [18] | inhibition [19] | inhibition [20] |
| --- | --- | --- | --- | --- | --- | --- | --- | --- | --- | --- | --- | --- | --- | --- | --- | --- | --- | --- | --- | --- |
| Fc1cccc(COc2ccc(Nc3ncnc4sc(-c5ccco5)cc34)cc2Cl)c1 | 0.66% | 3.36% | 3.82% | 3.74% | 3.88% | -1.45% | 3.65% | -2.62% | 6.39% | 2.5% | 3.83% | 3.38% | 6.89% | 5.96% | 7.59% | 9.25% | 15% | 1.99% | 3.87% | 3.43% |
| CCOc1ccc2c(-c3ccnc(Nc4cccc(C(F)(F)F)c4)n3)cnn2n1 | 0.26% | 0.03% | 2.11% | 0.07% | 3.18% | -0.13% | 3.47% | -0.74% | 4.11% | 1.41% | 7.68% | 6.17% | 9.87% | 2.6% | 12.5% | 4.81% | 12.9% | 0.42% | 6.12% | 0.65% |
| COc1ccc(-c2nn3ncccc3c2-c2ccnc(Nc3ccc4c(c3)OCCO4)n2)cc1 | 20.2% | 1.61% | 18.7% | -1.55% | 6.72% | -0.79% | 3.19% | -1.16% | 11.6% | 18.5% | 63.2% | 3.61% | 17.4% | 6.73% | 46.8% | 11.2% | 55.1% | 0.69% | 4.16% | 0.61% |
| COc1cc(Nc2nccc(Nc3ccc4c(C)n[nH]c4c3)n2)cc(OC)c1OC | 64.1% | 4.63% | 41% | -0.03% | 17.3% | 23.9% | 61.9% | -1.55% | 8.41% | 10.2% | 66.5% | 5.08% | 24.2% | 7.34% | 79.7% | 26.1% | 77.6% | 3.12% | 7.42% | 2.17% |
| c1ccc(COc2ccc(Nc3ncnc4ccc(-c5ccco5)cc34)cc2)cc1 | -2.33% | -0.32% | 3.16% | -0.16% | 0.74% | 0.01% | 1.09% | -4.95% | 3.2% | 2.29% | 3.53% | 1.9% | 4.9% | 0.82% | 6.4% | 3.53% | 5.39% | 2.84% | 2.66% | 2.01% |
| CNC(=O)c1cc(-c2ccc(F)cc2)cc(-c2ccc(S(=O)(=O)N3CCCC3)cc2)c1N | 2.94% | 2.22% | 2.48% | 2.53% | 2.33% | 2.21% | 2.22% | -3.89% | 3.8% | 0.79% | 0.86% | 2.91% | 3.09% | -0.67% | 1.97% | 2.49% | 4.92% | 1% | 0.67% | 3.33% |
| N#Cc1c(NC(=O)CN2CCOCC2)sc2c1CCCC2 | 0.84% | 2.29% | 4.03% | 2.17% | 2.8% | 2.2% | 3.56% | -1.25% | 12.8% | 2.73% | 8.53% | 4.66% | 10.7% | 2.31% | -1.84% | 5.94% | 6.99% | 1.71% | 2.67% | 10.5% |
| CC1=C(C(=O)Nc2cc(Cl)c3[nH]ncc3c2)C(c2ccc(C(F)(F)F)cc2)CC(=O)N1 (stereo not given) | 2.71% | 2.52% | 3.55% | 3.39% | 6.01% | 2.42% | 1.68% | -1.59% | 5.07% | 3.11% | 16.6% | 2.95% | 10% | 0.68% | 7.15% | 6.25% | 7.45% | 2% | 3.92% | 2.89% |
| CCCN(CCS(C)(=O)=O)Cc1ccc(-c2ccc3ncnc(Nc4ccc(OCc5cccc(F)c5)c(Cl)c4)c3c2)o1 | 0.23% | 0.15% | 1.45% | 2.2% | 2.15% | 2.27% | 2.93% | -3.81% | 5.96% | 1.47% | 11.8% | 3.11% | 8.39% | 1.17% | 5.04% | 2.22% | 5.54% | 0.84% | 2.9% | 1.66% |
| CC(C)(CO)CNC(=O)c1ccc2c(c1)/C(=N/Nc1ccc(S(N)(=O)=O)cc1)C(=O)N2 | 15.6% | 3.35% | 31.2% | 6.89% | 41.5% | -0.15% | 3.21% | -1.38% | 79.2% | 11.9% | 56.2% | 0.26% | 21% | 3.09% | 43% | -1.79% | 4.55% | 0.92% | 3.15% | 0.68% |
| Nc1ncc(-c2cccc(S(N)(=O)=O)c2)c2scc(-c3ccc(F)c(Cl)c3)c12 | 2.2% | 2.61% | 3.28% | 1.75% | 1.1% | 82% | 91.6% | -1.25% | 14.3% | 3.16% | 5.8% | 2.25% | 14.7% | 4.24% | 24.6% | 8.9% | 24.7% | 6.47% | 31.4% | 78.5% |
| CCn1c(-c2nonc2N)nc2c(C#CC(C)(C)O)nc(OC[C@H](N)c3ccccc3)cc21 | 3.54% | 1.58% | 2.5% | 1.64% | 6.42% | 7.32% | 3.73% | -2.11% | 11.2% | 2.4% | 2.98% | 3.29% | 5.24% | 1.89% | 2.08% | 7.07% | 28.8% | 3.33% | 16% | 4.79% |
